Screening results (PubChem BioAssay)
PGK inhibitor: T. brucei PGK inhibition | actives 0.043% (n = 380,000) | PGK/GAPDH coupled, Kinase-Glo luminescence, 60 min | P07378 | Potency, µM (series often up to 57.5 µM), for the others: at the highest dose activity change, negative = inhibition, most hits filed as inhibitors | AID 602233; further: on the % scale 0 is the no-effect control and ±100 the full control effect; nearly all actives have a fitted effect of over 60% in size
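Luminescent ATP detection (Kinase-Glo Plus) follows a 60-minute room-temperature incubation, with wells lacking PGK as controls. Buffer: 100 mM TEA (pH 7.6), 5 mM MgCl2, 0.01% Tween-20. Coupling enzyme GAPDH (100 nM final) supplies unstable 1,3-BPG in-well.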
GLP-1R agonist: GLP-1 receptor (human) agonism; Potency, µM (titrated, usually from 45.6 µM), without a hit: top-dose activation, actives largely listed as activators; P43220; AID 624172; actives 0.007% (n = 380,000); HEK293 GLP-1R CRE-luciferase, luminescence, 4-6 h; cells express a hypersensitive GLP-1R form; further: % of control where 0% means no effect
Target sequence (P43220 whole entry, looked up): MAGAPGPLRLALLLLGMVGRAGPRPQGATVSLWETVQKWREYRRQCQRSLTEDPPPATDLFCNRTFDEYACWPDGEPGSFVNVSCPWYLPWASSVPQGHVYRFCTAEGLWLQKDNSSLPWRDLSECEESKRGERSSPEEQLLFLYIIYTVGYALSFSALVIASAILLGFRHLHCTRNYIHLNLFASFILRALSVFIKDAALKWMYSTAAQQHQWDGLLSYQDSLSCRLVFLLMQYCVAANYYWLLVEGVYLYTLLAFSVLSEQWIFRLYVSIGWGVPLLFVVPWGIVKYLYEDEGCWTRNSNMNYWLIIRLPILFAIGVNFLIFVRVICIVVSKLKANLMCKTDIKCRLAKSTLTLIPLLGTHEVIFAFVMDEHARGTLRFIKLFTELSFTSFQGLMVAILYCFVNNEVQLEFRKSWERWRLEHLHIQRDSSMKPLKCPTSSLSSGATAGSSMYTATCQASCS
Tb PFK block: blocks T. brucei phosphofructokinase. O15648. T. brucei PFK, ADP-Glo luminescence. Potency, µM (titrated, usually from 57.5 µM), without a hit: at the highest dose activity, negative = inhibition, actives largely listed as inhibitors. actives 0.17% (n = 330,000). AID 485367;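 further: 0% = uninhibited 1x PFK enzyme wells and -100% = no-enzyme wells; nearly all actives have a fitted effect of over 60% in size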
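Activity is normalized to no-enzyme wells (full inhibition) and 1.25 nM enzyme wells (no inhibition). Reaction: 0.5 mM F6P, 0.1 mM ATP, 45 min RT, ADP-Glo luminescence; concentration-response curves fitted and classed by quality.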
Pin1 inhibitor: human Pin1 inhibition; Q13526; Pin1 FP peptide displacement, HiFluor488, 10 min; Potency, µM (titrated, usually from 115 µM), for inactives: top-dose activity, negative = inhibition, actives largely listed as inhibitors; actives 0.009% (n = 390,000); active means well fitted inhibition curve with a large enough effect in the polarisation, with a control signal flat, not every such curve was filed as active; inconclusive means small, poorly fitted or top-dose-only effect, or effect the other way, or a change in a side signal; inactive means no such curve, though single readings can be large or run the other way; the % refers to the polarisation; further: on the % scale 0 is the no-effect control and ±100 the full control effect
GLP1R inv ag: inverse agonists of human GLP-1 receptor; actives 1.6% (n = 410,000); Potency, µM (series often up to 38.3 µM), for inactives: at the highest dose activity change, negative = inhibition, hits mostly inhibitors; HEK293 GLP-1R CRE-luciferase, luminescence, 24 h; GLP-1R form is constitutively active; P43220; further: on the % scale 0 is the no-effect control and ±100 the full control effect; nearly all actives have a fitted effect of over 55% in size
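Constitutively active GLP-1R drives a cAMP-responsive luciferase in stably transfected HEK293 cells; test compounds are added after overnight (12 h) attachment and left 24 hr, and signal loss in luminescence marks inhibition.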
HEK293 tox: cytotoxicity counter-screen for GLP-1 receptor inverse agonists; actives 0.13% (n = 410,000); HEK293 cAMP-luciferase reporter cells, luminescence, 24 h; Potency, µM (top dose mostly 38.3 µM), for inactives: top-dose activity change, negative = inhibition, usual class: inhibitors;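 further: loss of luciferase light is scored as toxicity; on the % scale 0 is the no-effect control and ±100 the full control effect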
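Compound-treated cells are incubated 24 hr at 37 deg C under 5% CO2 after a 12 hour attachment period, then luciferase detection reagent is added and luminescence is measured following 12 min at room temperature; lowered signal indicates toxicity.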
* hit, by the source's call; i = inactive; ? = inconclusive; . = not tested or not shown. Rows were chosen to be rich in hits. Some 1.8% of all compounds tested hit in one or more screens of this group. Unless noted, the call rests on the fitted dose curve; in most records, active means well fitted curve in the direction sought with a large enough effect; inconclusive means small, poorly fitted or top-dose-only effect, or another doubt; inactive means no such curve, though single readings can be large; an effect the other way counts as inactive or inconclusive. Potency means the concentration at half of the fitted maximal effect.

SMILES	PGK inhibitor	GLP-1R agonist	Tb PFK block	Pin1 inhibitor	GLP1R inv ag	HEK293 tox
Cc1ccc2nc3c(cc2c1)CN(Cc1ccco1)C(=NCC1CCCO1)S3 (stereo not given)	3%	-2%	3%	10%	2.2µM*	-11%
CCc1ccccc1NC(=O)CSc1nc2ncccc2o1	10%	6%	.	5%	21%	3%
Cc1c(C)n(Cc2ccc(F)cc2)c2ccc(C(=O)NCCCN3CCOCC3)cc12	-5%	4%	-6%	-8%	?	-16%
Oc1cccc(/C=N/Nc2cc(N3CCOCC3)nc(N3CCOCC3)n2)c1	6%	-1%	?	0%	3.5µM*	9%
Cn1cncc1CNc1ncnc2ccc(-c3ccc4c(c3)OCO4)cc12	.	.	.	0%	.	.
Cc1cc(O)c(C(C)C)cc1NC(=O)Nc1cccc2ccccc12	-7%	18%	-2%	-6%	6.3µM*	-5%
CC1=NN(C(=O)COc2ccccc2C)C(O)(c2ccc(Cl)cc2)C1 (stereo not given)	5%	-5%	1%	3%	10µM*	?
Cc1cccc(NC(=S)N/N=C/c2cccc(O)c2)c1C	-7%	4%	4%	-8%	7.9µM*	?
COc1ccc(C2Nc3ccccc3C(=O)N2Cc2ccccc2Cl)cc1COc1ccc(NC(C)=O)cc1 (stereo not given)	.	.	.	-3%	.	.
Clc1ccc(-c2nc(-c3ccccn3)no2)cc1Cl	-14%	-2%	1%	-10%	-18%	-8%
COC(=O)c1scc(-c2ccc(C)cc2)c1S(=O)(=O)Nc1cc(C)ccc1OC	i	.	.	12%	?	2%
Cc1ccc2nc(-c3cc(-c4ccccc4)no3)cn2c1	13%	5%	0%	3%	4µM*	9%
O=C(c1ccc(N2CCCC2)c([N+](=O)[O-])c1)N1CCN(S(=O)(=O)c2ccc(Cl)cc2)CC1	0%	-10%	-7%	-3%	10µM*	-10%
CC(C)n1ncc2c(C(=O)O)cc(C3CC3)nc21	-10%	-7%	6%	-7%	1%	-10%
CCOc1ccc2nc(N3CCCC(C(=O)Nc4ccccc4CC)C3)sc2c1 (stereo not given)	-7%	.	.	5%	10%	3%
COc1ccc(C)cc1S(=O)(=O)Nc1ccc(F)c(Cl)c1	7%	-3%	-13%	7%	10µM*	-8%
Cc1cccc(C)c1NC(=O)c1cc(S(=O)(=O)N2CCCc3ccccc32)ccc1F	-14%	.	.	-4%	3.2µM*	19%
O=C1c2ccccc2C(=O)N1c1cccc(Cl)c1	.	.	.	-7%	.	.
CCCCNc1c(-c2ccc(OC)c(SC3CCCCC3)c2)nc2ccc(C)cn12	-3%	-5%	8%	?	7%	4%
CCOC(=O)N1CCC(N(CCN(C)C)C(=S)Nc2cccc(SC)c2)CC1	-1%	5%	1%	-2%	5.6µM*	1%
COC1=C(C(=O)O)N2C(=O)[C@@H](NC(=O)C(N)C3C=CCC=C3)[C@H]2SC1 (stereo not given in full)	.	-7%	.	.	.	.
CCN1CCN(CCNC(=O)c2ccc3c(c2)N(Cc2ccc(F)cc2)C(=O)/C(=C/c2ccccc2)S3)CC1	-6%	0%	0%	5%	10µM*	?
Cc1cc(N2CCOCC2)nc2ccc(NC(=O)CCC(=O)N3CCN(c4cccc(C(F)(F)F)c4)CC3)cc12	-1%	-2%	?	-2%	10µM*	-18%
COCCNC(=S)N/N=C(\C)c1ccc(Cl)c(Cl)c1	i	24%	-4%	-5%	?	7%
COc1cccc(NC(CNS(=O)(=O)c2ccc(C)cc2)c2ccccc2)c1 (stereo not given)	.	.	.	-6%	10µM*	-7%
CC(=O)N1CCN(C(=O)c2ccc(-c3ccccc3Cl)o2)CC1	-2%	9%	-8%	10%	12%	-1%
